# In the library only some 11% were active in any assay of this set; here they are far more common.
# PNC inhibitor = blocks assembly of the perinucleolar compartment; PC3M PTB-GFP, PNC prevalence imaging, 16 h; stronger effect = lower value; activity change (PNC), negative = inhibition, % at 10 µM; 140,000 compounds, 3.1% hits; AID 2417;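 active = readout at or below -70, meaning at least 70% loss of cells showing the perinucleolar compartment, a nuclear body marking cancer cells; inconclusive = readout between -30 and a set limit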;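 also: plate controls were DMSO wells for no effect and camptothecin positive control wells for full effect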
#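 Read-out is percentage of cells bearing a perinucleolar compartment, from automated 20x imaging of fixed, Hoechst-stained PC3M PTB-GFP cells. Cells were seeded 4 h, then exposed 16 h to compound (23 nl of library stock) in duplicate plates.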
# HPGD inh = blocks human HPGD enzyme activity | P15428 | purified HPGD, NADH fluorescence kinetic, PGE2 substrate | Potency, µM, for inactives: at the top dose activity change, negative = inhibition, most hits filed as inhibitors | 150,000 compounds, 4.3% hits; also: potency is read from the fitted curve at half-maximal effect
# Target sequence (P15428 whole entry, looked up): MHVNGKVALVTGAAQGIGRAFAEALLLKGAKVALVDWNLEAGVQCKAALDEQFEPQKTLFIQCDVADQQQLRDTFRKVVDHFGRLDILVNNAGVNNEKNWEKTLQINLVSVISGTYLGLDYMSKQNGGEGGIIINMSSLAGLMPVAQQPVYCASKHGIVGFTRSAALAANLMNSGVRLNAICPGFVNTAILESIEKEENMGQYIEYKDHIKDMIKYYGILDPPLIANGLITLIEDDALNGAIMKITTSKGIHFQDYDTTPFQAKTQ
#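 20 nM HPGD preincubated 15 min at room temperature with compound in 50 mM Tris-HCl pH 8, 0.01% Tween 20. Started with 1 mM NAD+ and 30 uM prostaglandin E2; NADH fluorescence (360/450 nm) read 5 times over 30-s intervals, last minus first.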
# JMJD2E inh = blocks human JMJD2E demethylase activity. B2RXH2. JMJD2E catalytic domain, FDH-coupled NADH fluorescence (FDH is formaldehyde dehydrogenase). Potency, µM (series often up to 57.1 µM), without a hit: at the highest dose activity change, negative = inhibition, hits mostly inhibitors. 230,000 compounds, 1.6% hits. AID 2147;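 also: potency is read from the fitted curve at half-maximal effect; 0% = wells with enzyme and -100% = buffer wells without enzyme; nearly all actives have a fitted effect of over 50% in size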
# Target sequence (B2RXH2 1-337 limits assumed): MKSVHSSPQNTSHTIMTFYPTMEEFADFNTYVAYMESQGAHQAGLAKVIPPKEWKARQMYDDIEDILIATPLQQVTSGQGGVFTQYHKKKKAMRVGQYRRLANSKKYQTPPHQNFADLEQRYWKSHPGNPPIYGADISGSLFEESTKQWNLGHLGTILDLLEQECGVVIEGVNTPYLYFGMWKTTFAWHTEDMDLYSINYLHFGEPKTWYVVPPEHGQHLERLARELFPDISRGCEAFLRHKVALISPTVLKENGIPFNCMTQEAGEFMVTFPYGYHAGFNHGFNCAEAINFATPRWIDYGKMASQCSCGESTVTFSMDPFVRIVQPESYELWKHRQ
# ALDH1A1 inh = ALDH1A1 (human) enzyme inhibition. 220,000 compounds, 7.3% hits. P00352. Purified ALDH1A1, NADH fluorescence, propionaldehyde substrate. AID 1030. Potency, µM (top dose mostly 75.3 µM), without a hit: at the highest dose activity, negative = inhibition, actives largely listed as inhibitors;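 also: potency is read from the fitted curve at half-maximal effect; plate controls were no enzyme wells and a reference inhibitor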
# * = called active by the depositor; i = inactive; ? = inconclusive; . = no result shown; [ ] = another dose, or the depositor's remark. Unless noted, calls follow the shape of the dose curve; as a rule, active = well fitted inhibition curve with a large enough effect (not every such curve was filed as active); inconclusive = small, poorly fitted or top-dose-only effect, or another doubt; inactive = no such curve, though single readings can be large or run the other way. Unless noted, % is scaled to controls: 0 for no effect and ±100 for the full control effect.
SMILES,PNC inhibitor,HPGD inh,JMJD2E inh,ALDH1A1 inh
COC(=O)c1ccc(NC(=O)CN2CCCC2)cc1,11,-11%,2%,2%
Cc1ccc(C(=O)c2c(C)oc3c2C(=O)C(=O)c2ccccc2-3)cc1,?,20µM*,6%,20µM*
CC1=C(C(=O)Nc2ccccc2C(F)(F)F)C(c2sccc2C)NC(=S)N1 (centres undefined),.,.,?,4.5µM*
C(=N\Nc1ccccn1)/c1c[nH]c2ccccc12,.,.,-25%,.
O=C(C1CCN(S(=O)(=O)c2ccc(-n3cnnn3)cc2)CC1)N1CCN(c2ccccc2)CC1,?,-9%,-3%,28µM*
O=C(O)[C@@H](Br)[C@@H](Br)c1ccccc1[N+](=O)[O-],.,-3%,.,3%[13.5 µM]
Cc1cc(/C=N/n2cnnc2)c(C)n1-c1ccc(Cl)cc1Cl,?,-5%,5%,?
O=C1NC(=Nc2ccccc2)S/C1=C/c1cccs1,.,.,10%,5%
Cc1nc2oc3c(NCc4ccccc4)ncnc3c2c2c1COC(C)(C)C2,-24,?,?,?
CO[C@H]1COC(=O)[C@H](C)COC(=O)[C@@H](Cc2ccccc2)NC(=O)C/C=C\[C@H]1C,.,.,.,3%[13.5 µM]
Brc1ccc(-c2csc(NNC3=NCCCCC3)n2)cc1,-22,.,6%,11µM*
Cc1cc(NC(=O)C(C)(C)C)no1,-84*,-1%,-1%,11%
CCOC(=O)C1=NN(C(=O)c2ccc(OC)cc2)C(O)(c2ccc(Cl)cc2)C1 (centres undefined),-18,-9%,-25%,18µM*
O=c1c(N2CCOCC2)nsnc1N1CCOCC1,?,.,0%,25µM*
COc1cccc(-c2cc(C(=O)N3CCCc4ccccc43)no2)c1,32,-10%,8%,?
CCOC(=O)C1CCN(Cc2ccc(N(C)C)cc2)CC1,-28,-3%,?,-11%
N#CC1=C(N)C(C#N)(C#N)C(c2ccncc2)C2CN(C(=O)OCc3ccccc3)CC=C12 (centres undefined),-119*,-9%,?,?
Cc1cc(C)nc(NS(=O)(=O)c2ccc(NC(=O)c3ccc4c(c3)OCO4)cc2)n1,-26,?,-3%,25µM*
Cc1ccccc1C(=O)c1c[nH]c(C(=O)NCC2CCCO2)c1 (centres undefined),25,6.3µM*,2%,?
CCCCC1=CC2=C(c3ccco3)C(=O)C(C)(OC(=O)c3ccc(OC)cc3)C(=O)C2=CO1 (centres undefined),.,-12%,5%,1%
CC(=O)Nc1ccc(Nc2c([N+](=O)[O-])c(=O)n(-c3ccccc3)c3ccccc23)cc1,.,.,9%,10µM*
CC(=O)Nc1ccc(S(=O)(=O)Nc2ccc([N+](=O)[O-])cc2)cc1,.,22µM*,?,?
CCOc1ccc(C(=O)OCc2nnc(-c3cccs3)o2)cc1OC,?,25µM*,0%,1%
COC(=O)c1cnn(-c2ccccc2)c1/C=N/NC(=S)Nc1ccc(Cl)cc1,.,.,-1%,.
CCc1ccc(NC(=O)c2cnn3ccccc23)cc1,-14,-5%,7%,8%
SMILES,PNC inhibitor,HPGD inh,JMJD2E inh,ALDH1A1 inh
COC(=O)c1ccc(C(NC(=O)OCc2ccccc2)/C(C)=C/[C@@H](C)C(=O)NCc2cccnc2)cc1 (some centres undefined),.,-4%,-2%,-5%
O=C(NCc1cccnc1)NC1CC(=O)N(c2ccc3c(c2)OCCO3)C1 (centres undefined),.,.,1%,7%
OCC1O[C@H](OC2C(CO)O[C@@](O)(CO)C2O)C(O)C(O)C1O (some centres undefined),.,-10%,1%,2%
CCS(=O)(=O)Nc1ccc(-c2nnc(SCC(=O)c3ccc(NC(C)=O)c(OC)c3)o2)cc1,25,0.79µM*,1%,4%
CC(=O)NCCc1ccc(S(=O)(=O)Nc2cccnc2)cc1,-82*,-2%,9%,0%
COc1cccc(CNc2ccccc2O)c1OCc1ccccc1F,.,.,?,14µM*
COc1ccc(/C=C(\C#N)C(=O)OCC(=O)NCc2ccccc2)cc1,42,?,?,?
O=S(=O)(c1cnc(Cl)c(Br)c1)N1CCCCCC1,-5,-15%,7%,8.9µM*
COc1ccc(NS(=O)(=O)c2ccc3oc(SC4CCOC4=O)nc3c2)cc1 (centres undefined),14,32µM*,0%,0.56µM*
N#C/C(=C\C=C\c1ccccc1[N+](=O)[O-])C(=O)NC1CCCCC1,.,.,-7%,25µM*
COc1ccc(C2C(C#N)=C(N)Oc3c2c(C)nn3-c2ccccc2)cc1Cn1nc(C)c([N+](=O)[O-])c1C (centres undefined),1,?,-18%,5µM*
CC1=C(C(=O)Nc2ccc(C)cc2)C(c2cccs2)NC(=S)N1 (centres undefined),24,-2%,5%,?
COc1ccc(C[C@H]2CN3C(=NC[C@@H]3Cc3ccccc3)N2C[C@H](C)NC(=O)CCC2CCCCC2)cc1,.,.,-8%,.
COc1ccc(/C=N/n2cc(-c3ccc(OC)cc3)nc2N)cc1,-129*,-24%,1%,?
CNc1ncncc1-c1ccccc1C,.,.,.,10%
CCn1c(CCCc2nc3c([nH]2)c(=O)n(C)c(=O)n3C)nc2c1c(=O)n(C)c(=O)n2C,.,-5%,.,3%[13.5 µM]
COC(=O)C(CCCCN1C(=O)C2C3C=CC(C3)C2C1=O)N1C(=O)C2C3C=CC(C3)C2C1=O (centres undefined),25,-14%,7%,?
Cc1cc2cc3c(cc2nc1SCC(=O)N1c2ccccc2CC1C)OCO3 (centres undefined),-100*,-30%,?,-2%
O=C(CSc1cn(CCNC(=O)c2cccs2)c2ccccc12)NC1CCCC1,-16,20µM*,-2%,?
CCOC(=O)C1=C(c2ccccc2)N=c2s/c(=C\c3cc(OC)c(OC)c(OC)c3)c(=O)n2C1c1cccs1 (centres undefined),13,-23%,6%,3%
CC(=O)c1ccc(NC(=O)C(C)Sc2ccccn2)cc1 (centres undefined),.,.,0%,?
CCOC(=O)c1c(CN2CCOCC2)n(-c2ccccc2)c2cc(Br)c(O)cc12,39,-7%,2%,4%
C=CCn1c(Sc2ncc([N+](=O)[O-])s2)n[nH]c1=O,.,.,-27%,2µM*
Nc1nnnn1CC(=O)N/N=C/c1ccccn1,.,.,-16%,1%
CCOC(=O)C1CCN(C(=O)COc2ccc(Cl)cc2Cl)CC1,-7,-1%,4%,-1%
SMILES,PNC inhibitor,HPGD inh,JMJD2E inh,ALDH1A1 inh
O=c1c2c3c(sc2nc(N2CCNCC2)n1CCc1ccccc1)CCCCC3,.,.,1%,.
Cc1cccc(NC(=O)C(CC(C)C)NC(=O)C2CCC(C)CC2)n1 (centres undefined),.,.,?,0%
CCOC(=O)C1(c2csc(N)n2)COC(=O)C1 (centres undefined),-14,2%,2%,-23%
O=S(=O)(c1c(Cl)sc(Cl)c1Br)N1CCCC1,.,.,-3%,14µM*
CCc1ccc(C(=O)c2cnc3ccc(OC)cc3c2N2CCN(CC)CC2)cc1,.,.,3%,18µM*
COCCCNC(=O)C1CCN(S(=O)(=O)c2c(C)noc2/C=C\c2ccc(OC)cc2)CC1,-109*,i,?,?
COC(=O)c1c(NC(=O)COC(=O)Cn2cnc3ccccc32)sc(C)c1C,2,-19%,?,25µM*
OC[C@H]1O[C@@H](n2cnc3c(N[C@H]4C[C@H]5CC[C@@H]4C5)ncnc32)[C@H](O)[C@@H]1O,.,.,.,-9%
CC(C)(C)c1cc[n+](/C(C(=S)Nc2ccccc2F)=C(/[O-])c2ccc3c(c2)OCCO3)cc1,.,.,-18%,14µM*
CCc1nnc(NS(=O)(=O)c2ccc(NC(=S)NC(=O)/C=C/c3ccccc3)cc2)s1,-19,?,9%,?
CCCCC1=CC2=C(c3ccco3)C(=O)C(C)(OC(=O)c3ccc(Cl)nc3)C(=O)C2=CO1 (centres undefined),.,-12%,-5%,5%
CCOC(=O)C1(Cc2ccccc2Cl)CCN(S(=O)(=O)N(C)C)CC1,.,.,-12%,8.9µM*
COc1cc(CNCCNC(=O)c2nonc2N)ccc1OCc1ccc(Cl)cc1,.,.,-8%,9%
CCOc1ccc(NC(=S)NC(=O)/C=C/c2ccc(OC)c(OC)c2)c([N+](=O)[O-])c1,6,22µM*,3%,-3%

# Bioassay records from PubChem BioAssay.
